{"source": "paper PMC8384837", "about": "“Expanding the binding specificity for RNA recognition by a PUF domain”", "assay_in_all_cases": "yeast three-hybrid, YBZ-1, SC-Leu-His + 0.5 mM 3-AT, 4 days", "conditions_in_all_cases": "tags: N-Gal4 AD-HA kept; label: inside an RPR1-promoter hybrid RNA with tandem MS2 sites; ssRNA", "key": {"PUM1 PUF domain R3-SKL": {"biological_target": "PUM1 PUF domain R3-SKL (Homo sapiens, UniProt Q14671 828-1176, C935S;R936K;Q939L)", "procedure,_shortened": "(§1)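 Pumilio-1 PUF domain libraries, randomized (NNK) at the three base-contacting residues of each repeat, were co-expressed with matching RNA elements from a centromeric plasmid in strain YBZ-1 (LexA–MS2 coat fusion, HIS3 reporter). Transformants were plated on SC-Leu (input) and SC-Leu-His + 0.5 mM 3-AT (selection) for four days, and repeat regions were PCR-amplified and Illumina-sequenced. The interaction score is the log2 change in variant frequency from input to selection, with pseudocount 1 where absent.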"}, "PUM1 PUF domain R3-VRK": {"biological_target": "PUM1 PUF domain R3-VRK (Homo sapiens, UniProt Q14671 828-1176, C935V;Q939K)", "procedure,_shortened": "as §1"}, "PUM1 PUF domain R3-MCV": {"biological_target": "PUM1 PUF domain R3-MCV (Homo sapiens, UniProt Q14671 828-1176, C935M;R936C;Q939V)", "procedure,_shortened": "as §1"}, "PUM1 PUF domain R4-NPN": {"biological_target": "PUM1 PUF domain R4-NPN (Homo sapiens, UniProt Q14671 828-1176, H972P;Q975N)", "procedure,_shortened": "as §1"}, "PUM1 PUF domain R5-GNN": {"biological_target": "PUM1 PUF domain R5-GNN (Homo sapiens, UniProt Q14671 828-1176, C1007G;R1008N;Q1011N)", "procedure,_shortened": "as §1"}, "PUM1 PUF domain R5-GRW": {"biological_target": "PUM1 PUF domain R5-GRW (Homo sapiens, UniProt Q14671 828-1176, C1007G;Q1011W)", "procedure,_shortened": "as §1"}, "PUM1 PUF domain R2-LLY": {"biological_target": "PUM1 PUF domain R2-LLY (Homo sapiens, UniProt Q14671 828-1176, N899L;Y900L;Q903Y)", "procedure,_shortened": "as §1"}, "PUM1 PUF domain R1-KGE": {"biological_target": "PUM1 PUF domain R1-KGE (Homo sapiens, UniProt Q14671 828-1176, S863K;R864G;Q867E)", "procedure,_shortened": "as §1"}, "PUM1 PUF domain R1-RAN": {"biological_target": "PUM1 PUF domain R1-RAN (Homo sapiens, UniProt Q14671 828-1176, S863R;R864A;Q867N)", "procedure,_shortened": "as §1"}, "PUM1 PUF domain R8-PHR": {"biological_target": "PUM1 PUF domain R8-PHR (Homo sapiens, UniProt Q14671 828-1176, N1122P;Y1123H;Q1126R)", "procedure,_shortened": "as §1"}, "PUM1 PUF domain R3-GPY": {"biological_target": "PUM1 PUF domain R3-GPY (Homo sapiens, UniProt Q14671 828-1176, C935G;R936P;Q939Y)", "procedure,_shortened": "as §1"}, "PUM1 PUF domain R6-SWV": {"biological_target": "T1, PUM1 PUF domain R6-SWV (Homo sapiens, UniProt Q14671 828-1176, N1043S;Y1044W;Q1047V)", "T1 sequence": "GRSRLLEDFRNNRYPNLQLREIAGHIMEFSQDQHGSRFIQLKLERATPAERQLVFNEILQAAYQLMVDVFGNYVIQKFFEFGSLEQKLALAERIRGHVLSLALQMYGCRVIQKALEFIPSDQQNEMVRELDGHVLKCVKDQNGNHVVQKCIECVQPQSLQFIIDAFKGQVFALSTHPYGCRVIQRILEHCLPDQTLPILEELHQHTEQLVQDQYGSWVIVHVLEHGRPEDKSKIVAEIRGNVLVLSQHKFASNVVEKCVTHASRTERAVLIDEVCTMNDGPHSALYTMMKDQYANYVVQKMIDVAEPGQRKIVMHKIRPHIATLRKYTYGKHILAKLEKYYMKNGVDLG", "procedure,_shortened": "as §1"}, "PUM1 PUF domain R6-WWS": {"biological_target": "T2, PUM1 PUF domain R6-WWS (Homo sapiens, UniProt Q14671 828-1176, N1043W;Y1044W;Q1047S)", "T2 sequence": "T1 sequence with S216W, V220S", "procedure,_shortened": "as §1"}, "PUM1 PUF domain R6-MWG": {"biological_target": "T3, PUM1 PUF domain R6-MWG (Homo sapiens, UniProt Q14671 828-1176, N1043M;Y1044W;Q1047G)", "T3 sequence": "T1 sequence with S216M, V220G", "procedure,_shortened": "as §1"}, "PUM1 PUF domain R4-CRL": {"biological_target": "PUM1 PUF domain R4-CRL (Homo sapiens, UniProt Q14671 828-1176, N971C;H972R;Q975L)", "procedure,_shortened": "as §1"}, "PUM1 PUF domain R6-LWA": {"biological_target": "T4, PUM1 PUF domain R6-LWA (Homo sapiens, UniProt Q14671 828-1176, N1043L;Y1044W;Q1047A)", "T4 sequence": "T1 sequence with S216L, V220A", "procedure,_shortened": "as §1"}, "PUM1 PUF domain R5-WHL": {"biological_target": "PUM1 PUF domain R5-WHL (Homo sapiens, UniProt Q14671 828-1176, C1007W;R1008H;Q1011L)", "procedure,_shortened": "as §1"}, "PUM1 PUF domain R7-MSR": {"biological_target": "PUM1 PUF domain R7-MSR (Homo sapiens, UniProt Q14671 828-1176, S1079M;N1080S;E1083R)", "procedure,_shortened": "as §1"}, "PUM1 PUF domain R7-RIR": {"biological_target": "PUM1 PUF domain R7-RIR (Homo sapiens, UniProt Q14671 828-1176, S1079R;N1080I;E1083R)", "procedure,_shortened": "as §1"}, "PUM1 PUF domain R5-KAM": {"biological_target": "PUM1 PUF domain R5-KAM (Homo sapiens, UniProt Q14671 828-1176, C1007K;R1008A;Q1011M)", "procedure,_shortened": "as §1"}}, "note": "Where a chain is given by its changes, count along the chain named.", "data": [{"sequence": "GGCUAGAACUAGUGGAUCCCCCGGCGCCCGGCGGCUCGAGCCCGGGUAAGUGUAAUUAGUCUGCAUGCCGCCGGGCGCCAUGCCUGCAGGUCGACUCUAGAAAACAUG", "values": [{"measurement": "binding signal", "setting": "PUM1 PUF domain R3-SKL", "value": "2.84 log2 enrichment (interaction score)"}, {"measurement": "binding signal", "setting": "PUM1 PUF domain R3-VRK", "value": "3.28 log2 enrichment (interaction score)"}, {"measurement": "binding signal", "setting": "PUM1 PUF domain R3-MCV", "value": "1.41 log2 enrichment (interaction score)"}]}, {"sequence": "GGCUAGAACUAGUGGAUCCCCCGGCGCCCGGCGGCUCGAGCCCGGGUAAGUGUAAGUAGUCUGCAUGCCGCCGGGCGCCAUGCCUGCAGGUCGACUCUAGAAAACAUG", "values": [{"measurement": "binding signal", "setting": "PUM1 PUF domain R3-MCV", "value": "2.64 log2 enrichment (interaction score)"}]}, {"sequence": "GGCUAGAACUAGUGGAUCCCCCGGCGCCCGGCGGCUCGAGCCCGGGUAAGUGUAUAUAGUCUGCAUGCCGCCGGGCGCCAUGCCUGCAGGUCGACUCUAGAAAACAUG", "values": [{"measurement": "binding signal", "setting": "PUM1 PUF domain R4-NPN", "value": "3.56 log2 enrichment (interaction score)"}]}, {"sequence": "GGCUAGAACUAGUGGAUCCCCCGGCGCCCGGCGGCUCGAGCCCGGGUAAGUGUUAAUAGUCUGCAUGCCGCCGGGCGCCAUGCCUGCAGGUCGACUCUAGAAAACAUG", "values": [{"measurement": "binding signal", "setting": "PUM1 PUF domain R5-GNN", "value": "3.44 log2 enrichment (interaction score)"}, {"measurement": "binding signal", "setting": "PUM1 PUF domain R5-GRW", "value": "4.05 log2 enrichment (interaction score)"}]}, {"sequence": "GGCUAGAACUAGUGGAUCCCCCGGCGCCCGGCGGCUCGAGCCCGGGUAAGUGUAAAGAGUCUGCAUGCCGCCGGGCGCCAUGCCUGCAGGUCGACUCUAGAAAACAUG", "values": [{"measurement": "binding signal", "setting": "PUM1 PUF domain R2-LLY", "value": "2.22 log2 enrichment (interaction score)"}]}, {"sequence": "GGCUAGAACUAGUGGAUCCCCCGGCGCCCGGCGGCUCGAGCCCGGGUAAGUGUAAAUGGUCUGCAUGCCGCCGGGCGCCAUGCCUGCAGGUCGACUCUAGAAAACAUG", "values": [{"measurement": "binding signal", "setting": "PUM1 PUF domain R1-KGE", "value": "1.9 log2 enrichment (interaction score)"}]}, {"sequence": "GGCUAGAACUAGUGGAUCCCCCGGCGCCCGGCGGCUCGAGCCCGGGUAAGUGUAAAUCGUCUGCAUGCCGCCGGGCGCCAUGCCUGCAGGUCGACUCUAGAAAACAUG", "values": [{"measurement": "binding signal", "setting": "PUM1 PUF domain R1-RAN", "value": "3.89 log2 enrichment (interaction score)"}]}, {"sequence": "GGCUAGAACUAGUGGAUCCCCCGGCGCCCGGCGGCUCGAGCCCGGGUAAGCGUAAAUAGUCUGCAUGCCGCCGGGCGCCAUGCCUGCAGGUCGACUCUAGAAAACAUG", "values": [{"measurement": "binding signal", "setting": "PUM1 PUF domain R8-PHR", "value": "4.58 log2 enrichment (interaction score)"}]}, {"sequence": "GGCUAGAACUAGUGGAUCCCCCGGCGCCCGGCGGCUCGAGCCCGGGUAAGUGUAAAUAGUCUGCAUGCCGCCGGGCGCCAUGCCUGCAGGUCGACUCUAGAAAACAUG", "values": [{"measurement": "binding signal", "setting": "PUM1 PUF domain R8-PHR", "value": "4.34 log2 enrichment (interaction score)"}, {"measurement": "binding signal", "setting": "PUM1 PUF domain R3-GPY", "value": "6.77 log2 enrichment (interaction score)"}, {"measurement": "binding signal", "setting": "PUM1 PUF domain R6-SWV", "value": "1.05 log2 enrichment (interaction score)"}, {"measurement": "binding signal", "setting": "PUM1 PUF domain R6-WWS", "value": "3.36 log2 enrichment (interaction score)"}, {"measurement": "binding signal", "setting": "PUM1 PUF domain R6-MWG", "value": "3.83 log2 enrichment (interaction score)"}, {"measurement": "binding signal", "setting": "PUM1 PUF domain R4-CRL", "value": "5.64 log2 enrichment (interaction score)"}, {"measurement": "binding signal", "setting": "PUM1 PUF domain R5-GRW", "value": "2.31 log2 enrichment (interaction score)"}, {"measurement": "binding signal", "setting": "PUM1 PUF domain R6-LWA", "value": "4.92 log2 enrichment (interaction score)"}]}, {"sequence": "GGCUAGAACUAGUGGAUCCCCCGGCGCCCGGCGGCUCGAGCCCGGGUAAGUGUGAAUAGUCUGCAUGCCGCCGGGCGCCAUGCCUGCAGGUCGACUCUAGAAAACAUG", "values": [{"measurement": "binding signal", "setting": "PUM1 PUF domain R5-WHL", "value": "7.53 log2 enrichment (interaction score)"}]}, {"sequence": "GGCUAGAACUAGUGGAUCCCCCGGCGCCCGGCGGCUCGAGCCCGGGUAAGUGUAAAUUGUCUGCAUGCCGCCGGGCGCCAUGCCUGCAGGUCGACUCUAGAAAACAUG", "values": [{"measurement": "binding signal", "setting": "PUM1 PUF domain R1-KGE", "value": "4.18 log2 enrichment (interaction score)"}, {"measurement": "binding signal", "setting": "PUM1 PUF domain R1-RAN", "value": "3.21 log2 enrichment (interaction score)"}]}, {"sequence": "GGCUAGAACUAGUGGAUCCCCCGGCGCCCGGCGGCUCGAGCCCGGGUAAGUUUAAAUAGUCUGCAUGCCGCCGGGCGCCAUGCCUGCAGGUCGACUCUAGAAAACAUG", "values": [{"measurement": "binding signal", "setting": "PUM1 PUF domain R7-MSR", "value": "3.5 log2 enrichment (interaction score)"}, {"measurement": "binding signal", "setting": "PUM1 PUF domain R7-RIR", "value": "3.4 log2 enrichment (interaction score)"}]}, {"sequence": "GGCUAGAACUAGUGGAUCCCCCGGCGCCCGGCGGCUCGAGCCCGGGUAAGUGUCAAUAGUCUGCAUGCCGCCGGGCGCCAUGCCUGCAGGUCGACUCUAGAAAACAUG", "values": [{"measurement": "binding signal", "setting": "PUM1 PUF domain R5-KAM", "value": "3.82 log2 enrichment (interaction score)"}, {"measurement": "binding signal", "setting": "PUM1 PUF domain R5-WHL", "value": "2.9 log2 enrichment (interaction score)"}]}, {"sequence": "GGCUAGAACUAGUGGAUCCCCCGGCGCCCGGCGGCUCGAGCCCGGGUAAGUGAAAAUAGUCUGCAUGCCGCCGGGCGCCAUGCCUGCAGGUCGACUCUAGAAAACAUG", "values": [{"measurement": "binding signal", "setting": "PUM1 PUF domain R6-SWV", "value": "2.26 log2 enrichment (interaction score)"}, {"measurement": "binding signal", "setting": "PUM1 PUF domain R6-LWA", "value": "3.04 log2 enrichment (interaction score)"}]}]}
